Only some compounds are listed: those with a hit (about 21% of all), similar ones and a draw of the others.
Shiga toxin inh = Shiga toxin inhibition; Vero cells, Shiga toxin protein synthesis inhibition reporter; actives 9.2% (n = 290,000); inhibition, % at 38.7 µM; in the data active means inhibition mostly above about 28%, no sharp cut-off; inactive means mostly below about 43%; further: 0% is about no effect
Pf growth 48h = inhibits P. falciparum growth in the first generation, 48 h; actives 5.9% (n = 310,000); P. falciparum luciferase growth in erythrocytes, 48 h; Potency, µM (highest dose often 28.7 µM), for the others: at the highest dose activity change, negative = inhibition, most hits filed as inhibitors; further: potency means the concentration at half of the fitted maximal effect; on the % scale 0 is the no-effect control and ±100 the full control effect
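Read-out is firefly luciferase luminescence from an integrated reporter in P. falciparum, so falling signal marks reduced parasite growth. Infected erythrocytes were at 2% hematocrit and 0.1% parasitemia (final) in Albumax-supplemented RPMI 1640.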
Sm TGR block = inhibitors of Schistosoma mansoni thioredoxin glutathione reductase | Q962Y6 | purified TGR, DTNB reduction, TNB absorbance 405 nm | Potency, µM (series often up to 114 µM), for the others: at the top dose activity change, negative = inhibition, usual class: inhibitors | actives 3% (n = 360,000) | AID 485364; further: potency means the concentration at half of the fitted maximal effect; on the % scale 0 is the no-effect control and ±100 the full control effect; nearly all actives have a fitted effect of over 60% in size
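First, TGR (20 nM dispensed) and NADPH were mixed with compound. Second, a 15 min room-temperature incubation followed. Third, further NADPH and then DTNB were added to start the reaction. Finally, TNB absorbance was monitored kinetically.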
Pf growth 96h = P. falciparum growth inhibition at 96 hour, primary screen for plastid delayed-death inhibitors; P. falciparum luciferase reporter growth, 96 h; Potency, µM (titrated, usually from 28.7 µM), for the others: top-dose activity change, negative = inhibition, most hits filed as inhibitors; actives 6.9% (n = 320,000); AID 504834; further: potency means the concentration at half of the fitted maximal effect; on the % scale 0 is the no-effect control and ±100 the full control effect
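Two parasite generations (96 h, 37 C, 5% CO2) of compound exposure in infected erythrocytes (0.05% parasitemia, 2% hematocrit). Luciferase-reporter P. falciparum; decreased luminescence indicates inhibited growth, aimed at apicoplast-acting delayed death.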
NS1 function inh = influenza NS1 inhibition | Potency, µM (titrated, usually from 46.1 µM), for inactives: top-dose activity, positive = more growth | actives 0.4% (n = 270,000); calls by dose curve; further: potency means the concentration at half of the fitted maximal effect; actives are rising curves; nearly all actives have a fitted effect of over 50% in size
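In this qHTS, NS1 from influenza A is expressed in budding yeast, where it slows growth. Cells are switched from glucose to 2% galactose medium (pH 6.0, -URA), treated with compound, and growth recovery is read at OD600.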
Cycloheximide cs = affects cycloheximide protein synthesis inhibition readout, counter-screen | cell reporter, cycloheximide protein synthesis inhibition counterscreen | max response, % | actives 12% (n = 300,000) | AID 2314; in the data active means max response mostly above about 13%, no sharp cut-off; inactive means mostly below about 14%; further: read at 38.3 µM for the half of the compounds with a filed dose; 0% is about no effect
Starred values were filed as active, the others as inactive; i = inactive; ? = inconclusive; . = not tested or not shown; [ ] = remark or other dose. Unless noted, the call rests on the fitted dose curve; in most records, active means well fitted curve in the direction sought with a large enough effect; inconclusive means small, poorly fitted or top-dose-only effect, or another doubt; inactive means no such curve, though single readings can be large; an effect the other way counts as inactive or inconclusive.

SMILES	Shiga toxin inh	Pf growth 48h	Sm TGR block	Pf growth 96h	NS1 function inh	Cycloheximide cs
NNCc1cccc(O)c1	102*	?	-31%	?	-15%	35*
O=C(Oc1ccc(-c2cnc3ccccc3n2)cc1)c1cc([N+](=O)[O-])ccc1Cl	83*	i	-9%	i	-2%	48*
CCC(=O)c1c[nH]c(C(=O)NCCc2ccccn2)c1	42	34%	7%	34%	15%	26*
O=C(N/N=C/C(Br)=C/c1ccccc1)C(O)c1ccccc1 (stereo not drawn)	74*	-20%	3%	-7%	-11%	44*
CN(C)S(=O)(=O)c1ccc2c(c1)nnn2CCNC(=O)Nc1ccc(Br)cc1	.	.	2%	.	.	.
CCCc1cc(=O)oc2cc(C)cc(OC(=O)c3ccco3)c12	-4	?	1%	2%	-14%	1
CCOc1ccc(C(=O)Cc2ccc3oc(C(=O)O)cc3c2)c(O)c1	1	10%	-18%	63%	-5%	1
COc1ccc(C)cc1Nc1nc(N)c2cc(OC)c(OC)cc2n1	4	1µM*	3%	2%	5%	5
COc1ccc(-c2cc(C(F)(F)F)nc(SCC(=O)NCc3ccc(OC)c(OC)c3)n2)cc1	.	.	4%	.	.	.
O=C(O)c1ccccc1OC(=O)C12CC3CC(CC(C3)C1)C2	-6	-2%	.	175%	1%	-5
COc1cccc(N2CC(C(=O)N3CCC4(CC3)CC(=O)c3ccccc3O4)CC2=O)c1 (stereo not drawn)	.	?	6%	61%	.	.
CCc1ccc(NC(=O)Cn2nnc(C(=O)Nc3ccc(F)cc3)c2N)cc1	.	.	4%	.	.	.
Cc1c(Cl)cccc1Nc1nn2c(=O)c3ccc(C(=O)N(C)Cc4ccccc4)cc3nc2s1	.	.	4%	.	.	.
O=C(CNc1ccc(F)cc1)c1ccccc1	52	?	.	-22%	-1%	23*
CC1CC(C)CN(C(=O)CNC(=O)c2ccc3ccccc3c2)C1 (stereo not drawn)	13	-8%	3%	-8%	0%	18*
COc1ccc(C(CCNCc2ccc(OC(C)C)cc2)c2ccccc2OC)cc1 (stereo not drawn)	-4	12µM*	-2%	12µM*	4%	-5
CS(=O)(=O)N(CC(=O)NCCSCc1ccccc1)c1ccccc1Br	-3	8%	-26%	7.4µM*	-3%	-1
Cc1cc(C)c2c(=O)cc(C(=O)Nc3ccc(S(=O)(=O)Nc4onc(C)c4C)cc3)oc2c1	.	.	-7%	.	.	.
COCC(=O)Nc1nc2n(n1)C(c1ccccc1Cl)CC(c1ccc(OC)cc1)N2 (stereo not drawn)	-14	-12%	40µM*	.	-15%	-3
Cc1ccc(CN2C3CCCC2CC(NC(=O)c2ccc(F)cc2)C3)cc1 (stereo not drawn)	-11	10µM*	-29%	25%	-10%	2
Cn1c(SCc2ccccc2Cl)nnc1-c1cnccn1	133*	54%	43%	27%	-19%	24*
Cc1ccc(NS(=O)(=O)c2cc3[nH]c(=O)c(=O)[nH]c3cc2C)cc1N(C)C	.	.	10%	.	.	.
CCOC(=O)c1ccccc1NC(=O)N1CCN(Cc2cc(=O)n3nc(-c4ccccc4)sc3n2)CC1	.	.	21%	.	.	.
CCCNC(=O)C1CC(=O)N(c2ccc(OCc3ccc(F)cc3)cc2)C1 (stereo not drawn)	112*	243%	-10%	?	-3%	33*
NCCCC[C@H](NC(=O)[C@H](Cc1c[nH]c2ccccc12)NC(=O)[C@H](CC(=O)O)NC(=O)[C@H](Cc1cnc[nH]1)NC(=O)[C@H](CO)NC(=O)[C@H](Cc1c[nH]c2ccccc12)NC(=O)[C@H](Cc1cnc[nH]1)NC(=O)[C@@H]1CCC(=O)N1)C(=O)N1CCC[C@H]1C(=O)NCC(N)=O	-9	.	.	.	.	5
SMILES	Shiga toxin inh	Pf growth 48h	Sm TGR block	Pf growth 96h	NS1 function inh	Cycloheximide cs
CCc1cccc2c(C(=O)COC(=O)c3cnc(C)cn3)c[nH]c12	.	-29%	5%	-26%	.	.
CCC(=O)N1CCc2cc(S(=O)(=O)CCC(=O)Nc3ccc(OC)c(OC)c3)ccc21	-4	-17%	-6%	?	.	4
O=C(Nc1nnc(-c2ccco2)o1)C1CC1	18	-12%	-1%	?	.	1
COc1ccc(Cl)cc1Nc1nc(N)c2ccccc2n1	.	9.3µM*	6%	?	-67%	25*
O=C(O)c1cc(-c2c[nH]c3ccccc23)nc2ccc3ccccc3c12	26	247%	-23%	0%	.	7
CCOc1ccc(-n2c(-c3cccs3)nc3ccccc3c2=O)cc1	17	1%	29%	9.3µM*	0%	-4
COc1ccc(CC(=O)NC2CCS(=O)(=O)C2)cc1 (stereo not drawn)	.	30%	8%	31%	.	.
Brc1ccc(Oc2ccc(Br)cc2Br)c(Br)c1	.	22%	38%	-9%	.	.
N#C/C(=C\c1ccc2c(c1)OCCO2)C(=O)Nc1nccs1	94*	0%	2%	5%	-21%	27
O=C(CNC(=S)NC(=O)c1ccccc1)c1ccccc1	44*	63%	-8%	36%	15%	23*
O=[N+]([O-])/C=C\c1cc2ccccc2[nH]1	.	.	.	.	-40%	.
COc1ccc(C(=O)NNc2ccccc2)cc1	13	-3%	-25%	?	-3%	15
CCOc1ccc(-c2nc(CS(=O)(=O)CC(=O)NCc3ccc(F)cc3)c(C)o2)cc1	20*	-5%	-3%	-21%	26%	12*
On1c(-c2ccccc2)nc2ccc(Cl)cc21	84*	?	-2%	?	-78%	26
CCc1ccc(S(=O)(=O)c2c[nH]c3cc(OC)c(OC)cc3c2=O)cc1	.	.	4%	.	.	.
O=C(NCCCN1CCN(c2ccccc2F)CC1)c1cc2c(s1)-c1ccccc1OC2	.	.	0%	.	.	.
Cc1ccc(/C(N)=N/OC(=O)Cc2cccs2)cc1	143*	232%	-25%	163%	6%	50*
